Only some compounds are listed: those with a hit (about 11% of all), similar ones and a draw of the others.
G9a inh: qHTS Assay for Inhibitors of Histone Lysine Methyltransferase G9a | Histone-lysine N-methyltransferase EHMT2 (Homo sapiens), Q96KQ7 | G9a H3K9 monomethylation, AlphaScreen, 2 h | 350,000 compounds, 8.8% hits | Potency, µM (highest dose often 102 µM), most hits filed as inhibitors; also: nearly all actives have a fitted effect of over 75% in size
Target sequence (Q96KQ7 913-1193 limits assumed): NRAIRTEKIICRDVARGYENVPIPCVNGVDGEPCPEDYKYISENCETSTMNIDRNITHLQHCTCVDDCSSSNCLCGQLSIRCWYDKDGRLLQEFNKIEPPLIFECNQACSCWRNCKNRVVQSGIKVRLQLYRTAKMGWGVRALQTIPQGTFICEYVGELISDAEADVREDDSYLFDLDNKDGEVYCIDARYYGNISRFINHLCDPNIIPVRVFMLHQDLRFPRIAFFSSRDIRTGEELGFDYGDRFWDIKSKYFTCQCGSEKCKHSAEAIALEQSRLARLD
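Step 1: enzyme (final 20 nM) with compound, 15 min RT. Step 2: substrate peptide 500 nM and SAM 20 uM, 2 h RT. Step 3: anti-H3K9me1 antibody and AlphaScreen beads, 10 min, then plate read.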
HP1b chromo inh: HTS for Inhibitors of HP1-beta Chromodomain Interactions with Methylated Histone Tails; 390,000 compounds, 0.56% hits; Potency, µM (doses to about 114 µM), most hits filed as inhibitors; AlphaScreen HP1-beta / biotin-H3K9me3 peptide binding; AID 540317, 2011; also: nearly all actives have a fitted effect of over 70% in size
Target sequence (P83916 whole entry, looked up): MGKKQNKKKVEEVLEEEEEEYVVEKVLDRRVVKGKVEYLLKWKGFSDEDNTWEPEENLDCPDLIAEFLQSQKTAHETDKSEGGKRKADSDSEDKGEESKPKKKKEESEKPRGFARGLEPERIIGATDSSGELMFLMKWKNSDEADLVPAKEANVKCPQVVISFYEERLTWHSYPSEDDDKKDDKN
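AlphaScreen: HP1-beta (50 nM) preformed 30 min with biotin-H3(1-18)K9me3 peptide (50 nM) in PBS pH 7.4, 0.01% Tween-20. Compound added for 30 min at RT, then streptavidin donor/nickel chelate acceptor beads (10 ug/mL) for 30 min.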
PLK1 PBD block: qHTS for Inhibitors of PLK1-PDB (polo-like kinase 1 - polo-box domain): Primary Screen. Serine/threonine-protein kinase PLK1 (Homo sapiens), P53350. Plk1 PBD binding of FITC phosphopeptide, fluorescence polarization. Potency, µM, actives largely listed as inhibitors. 360,000 compounds, 2.8% hits; also: series mostly up to about 57 µM; nearly all actives have a fitted effect of over 65% in size
JMJD2A Tudor: qHTS Assay for Inhibitors of JMJD2A-Tudor Domain; AlphaScreen JMJD2A-Tudor / H3K4me3 peptide binding; AID 504339, 2011; Potency, µM (highest dose often 114 µM), actives largely listed as inhibitors; 390,000 compounds, 4.4% hits; also: nearly all actives have a fitted effect of over 50% in size
BAZ2B block: qHTS Assay for Inhibitors of BAZ2B | Bromodomain adjacent to zinc finger domain protein 2B (Homo sapiens), Q9UIF8 | AlphaScreen BAZ2B-H3K14Ac peptide displacement | Potency, µM (doses to about 114 µM), most hits filed as inhibitors | 360,000 compounds, 4.4% hits; also: nearly all actives have a fitted effect of over 60% in size
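BAZ2B 50 nM plus b-H3(5-23)K14Ac 50 nM, PBS pH 7.4/0.01% Tween-20, 30 min RT; compound added (max 110 uM), 30 min RT; streptavidin donor/Ni-chelate acceptor beads 10 ug/mL final, 20 min dark; AlphaScreen read.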
VDR inh: Inhibitors of the vitamin D receptor (VDR): qHTS. Potency, µM, actives largely listed as inhibitors. Vitamin D3 receptor (Homo sapiens), P11473. 400,000 compounds, 0.93% hits. AID 504847, 2011. VDR-SRC2-3 peptide fluorescence polarization, 2 h
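The screen uses fluorescence polarization to detect compounds that interfere with recruitment of the SRC2-3 coactivator peptide to VDR; plates are read after 2 h at room temperature.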
Hits are given with their value; 0 = inactive; ? = inconclusive; - = no result given; ! = a repeat was not active; [ ] = remark or other dose. Calls follow the shape of the dose curve; as a rule, active = well fitted curve in the direction sought with a large enough effect; inconclusive = small, poorly fitted or top-dose-only effect, or another doubt; inactive = no such curve, though single readings can be large; an effect the other way counts as inactive or inconclusive.

SMILES	G9a inh	HP1b chromo inh	PLK1 PBD block	JMJD2A Tudor	BAZ2B block	VDR inh
COc1ccc(S(=O)(=O)Nc2cccc(-c3ccc(N4CCCC4)nn3)c2)c(OC)c1	7.9µM	0	-	0	0	0
Nn1c(=O)c2ccccc2n2c(SCc3ccccc3)nnc12	0	0	0	0	0	0
Cc1ccc(NC(=O)Cc2nc(CCl)cs2)cc1	8.91µM	0	0	?	0	0
CC1CCC(NCCNC(=O)c2ccco2)CC1 (configuration not stated)	35µM	0	0	20µM	0	0
Nc1cc(=O)[nH]c(=O)n1-c1cccc(F)c1	0	0	0	0	0	0
CCOc1ccc2[nH]c(=O)c(CN(Cc3ccco3)C(CC)c3nnnn3Cc3ccccc3)cc2c1 (configuration not stated)	35.5µM	0	0	0	0	0
O=C(Nc1ccccc1C(=O)N1CCCCC1)NC1CCCCC1	-	0	21µM	79µM	0	0
O=C(Cc1c(F)cccc1Cl)Nc1cc(S(=O)(=O)N2CCOCC2)ccc1N1CCOCC1	50µM	0	0	0	0	0
CCOC(=O)c1nc2ccc(C)cc2c2c1C1CC(c3c(Cl)cccc31)N2C(=O)OCc1ccccc1 (configuration not stated)	-	-	0	-	-	-
Cc1cc(C)c(NC(=O)Cn2nnc(C(=O)NCc3ccc4c(c3)OCO4)c2N)c(C)c1	0	0	?	56µM	0	0
COC(=O)c1ccc(Cn2nc(-c3ccc(C)cc3)ccc2=O)cc1	0[2.33 µM]	0	0	0	0	0
O=c1c(=O)n(Cc2ccc(Cl)cc2)ccn1Cc1ccc(F)cc1	0	0	-	0	0	0
Cc1nn(-c2ccccc2)c(/N=C/c2ccc(O)cc2)c1-c1ccccc1	0	0	0	0	0	0
COc1ccc(/C=C2\SC(=S)N(CCCC(=O)N3CCOCC3)C2=O)cc1OC	0	0	0	0	0	0
Cc1ccc(C23CC4CC(CC(C(=O)N5CCOCC5)(C4)C2)C3)cc1	?	0	0	0	0	0
CC(=O)N1CCc2cc(S(=O)(=O)CCC(=O)Nc3ccc(C)cc3Br)ccc21	?	0	-	0	-	0
COc1cccc(Nc2nc(-c3sc(NC(=O)c4ccco4)nc3C)cs2)c1	40µM	0	?	?	?	0
Cn1nc([N+](=O)[O-])nc1Sc1cccc2cccnc12	0[0.501 µM]	0	16.8µM	0	0	0
CCOc1ccc(/C=N/OCC(=O)NCc2ccco2)cc1	0	0	15µM	?	0	?
O=C(Nc1ccccc1)c1nc[nH]c1C(=O)NCc1ccccc1	0[0.501 µM]	0	0	0	0	0
CCCCn1c(-c2ccco2)n[nH]c1=S	5.01µM	?	?	3.16µM	0	0
CC(NCCc1ccc(S(N)(=O)=O)cc1)C(=O)NCCc1ccc(F)cc1 (configuration not stated)	0	?	0	25µM	50µM	0
CC(=O)N1C(=O)CC(C)N(C(C)=O)c2ccc([N+](=O)[O-])cc21 (configuration not stated)	20µM	0	0	?	0	0
Cc1ccc(/C=C2/CNC/C(=C\c3ccc(C)cc3)C2=O)cc1	-	-	-	-	-	2µM
CC(=O)n1nc(-c2ccco2)nc1N	0	0	0	0	0	0
SMILES	G9a inh	HP1b chromo inh	PLK1 PBD block	JMJD2A Tudor	BAZ2B block	VDR inh
COc1cccc(-c2cncnc2NCc2cccc(C)c2)c1	0[0.501 µM]	-	-	-	-	0
COc1ccc2c(c1)O[C@@H](c1ccc3c(c1)OCO3)[C@H](OC(=O)NCCOc1ccccc1)C2=O	-	-	-	-	-	0
COCCn1c(SCC(=O)NCC2CCCO2)nc2c([nH]c3ccccc32)c1=O (configuration not stated)	0	0	0	0	0	0
CN(C)N(C(=O)c1cc(-c2cccs2)nn1-c1ccccc1)C1CCS(=O)(=O)C1 (configuration not stated)	18µM	0	0	0	0	0
NC(=O)NC(=O)CSc1nc(C2CCCCC2)n(-c2ccccc2)n1	0	0	0	0	0	0
CN(CC(=O)Nc1ccc(N2CCOCC2)cc1)C(=O)CSc1ccccc1F	?	0	?	0	0	0
CCOC(=O)c1c(NC(=O)CSc2ncn[nH]2)sc(C(C)=O)c1C	0	0	0	0	56µM	0
Cc1cc(C)cc(N2C(=O)CS(=O)(=O)C23C(=O)N(C)c2ccccc23)c1 (configuration not stated)	?	0	-	0	0	0
O=C1CCCCN1CC(=O)N1CCCC(Nc2ccc(F)c(F)c2)C1 (configuration not stated)	0	0	21.2µM	?	0	?
Oc1ccccc1NCC(O)Cn1ccc2ccccc21 (configuration not stated)	28.2µM	0	?	2.82µM	50.1µM	0
COC(=O)C1=C(C(=O)OC)[C@@H]2N(C)c3ccc(OC)cc3[C@@]23C[C@@H](C(=O)OC)N(C(=O)c2cc(C)oc2C)C3=N1	-	?	0	45µM	-	0
CCn1c(-c2ccccc2)c[nH]c1=S	?	?	0	8.9µM	0	0
CN(C(=O)COC(=O)c1ccc2c(c1)OCCO2)c1ccccc1	0	0	0	0	0	0
CC(C)(C)c1csc(NNC(=O)c2ccc(Br)cc2)n1	0	0	0	0	-	0
CN(C)C(=O)c1ccc(-c2cncnc2NCc2cccnc2)cc1	0[0.501 µM]	-	-	-	-	0
CCOc1ccc(-c2cc(N)n(S(=O)(=O)c3cccc4nsnc34)n2)cc1	22µM	0	0	?	?	0
CN(C)c1ccc(Nc2ncnc3ccc(Br)cc23)cc1	10µM	?	0	45µM	45µM	?
CC(=O)c1cccc(Nc2nc(-c3cccc(C)c3)nc3ccccc23)c1	7.1µM	0	-	0	0	0
CCCCN1C(=O)/C(=c2\sc3nc(=O)c(-c4ccccc4)nn3c2=O)c2ccccc21	?	?	26.7µM	?	?	?
N[C@@H](Cc1ccc(F)cc1)C(=O)O	10µM!	0	0	0	-	0
COc1ccccc1C(=O)CN1C(=O)NC2(CCCc3ccccc32)C1=O (configuration not stated)	-	0	0	0	-	0
CCC(C)N(C(=O)CSc1ccc(NC(C)=O)cc1)C1CCS(=O)(=O)C1 (configuration not stated)	?	0	30µM	0	0	0
OCCCNc1ccccc1	0[12.7 µM]	-	-	-	-	0
